The list is not random: actives were taken first. Their share in the collection is about 1.5%.
Eya2 phos inh = qHTS Assay for Inhibitors of the Phosphatase Activity of Eya2. Protein phosphatase EYA2 (Homo sapiens), O00167. recombinant Eya2, OMFP fluorescence dephosphorylation (OMFP is methylfluorescein phosphate). Potency, µM (titrated, usually from 76.9 µM), without a hit: at the highest dose activity, negative = inhibition, actives largely listed as inhibitors. 0.006% of 330,000 active; note: potency is the fitted concentration of half-maximal effect
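Eya2 protein (added as 0.2 uM solution) was preincubated with compound for 10 min at ambient temperature in 50 mM HEPES pH 7.5, 50 mM NaCl, 5 uM MgCl2, 0.05% BSA, 1 mM DTT. OMFP (added at 50 uM) then reacted 10 min; fluorescence read at 485/525 nm.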
TrxR1 substrate = qHTS Assay for Substrates of Mammalian Selenoprotein Thioredoxin Reductase 1 (TrxR1): qHTS; 0.01% of 390,000 active; Thioredoxin reductase 1, cytoplasmic (Rattus norvegicus), O89049; Potency, µM (top dose mostly 114 µM), for the others: at the top dose activity change, negative = substrate turnover; purified TrxR1 substrate turnover, NADPH consumption readout; note: potency is the fitted concentration of half-maximal effect; nearly all actives have a fitted effect of over 50% in size
Target sequence (O89049 whole entry, looked up): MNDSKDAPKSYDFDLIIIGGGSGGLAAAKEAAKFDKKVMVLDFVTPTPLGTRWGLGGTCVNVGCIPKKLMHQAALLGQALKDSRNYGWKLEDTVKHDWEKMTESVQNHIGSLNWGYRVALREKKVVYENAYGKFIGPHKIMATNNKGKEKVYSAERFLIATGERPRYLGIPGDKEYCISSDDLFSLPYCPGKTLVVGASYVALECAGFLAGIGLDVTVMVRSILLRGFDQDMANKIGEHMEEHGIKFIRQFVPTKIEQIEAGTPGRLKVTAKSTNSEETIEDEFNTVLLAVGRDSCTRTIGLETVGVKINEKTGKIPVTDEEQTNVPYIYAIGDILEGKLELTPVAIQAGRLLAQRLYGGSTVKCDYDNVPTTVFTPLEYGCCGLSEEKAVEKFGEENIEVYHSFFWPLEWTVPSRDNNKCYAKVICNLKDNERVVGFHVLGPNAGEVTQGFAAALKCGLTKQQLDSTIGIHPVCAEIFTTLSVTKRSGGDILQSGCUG
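Rat TrxR1, dispensed at 90 nM, was prereduced with 400 uM NADPH (final) for 5 min at ~22 deg C, then incubated with compound 15 min before 400 uM selenite. A first-read NADPH fluorescence drop versus no-compound background flagged substrates.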
rTrxR1 inhibitor = qHTS Assay for Inhibitors of Mammalian Selenoprotein Thioredoxin Reductase 1 (TrxR1): qHTS; Thioredoxin reductase 1, cytoplasmic (Rattus norvegicus), O89049; recombinant rTrxR1, NADPH fluorescence consumption, selenite substrate; 1% of 390,000 active; Potency, µM (series often up to 114 µM), for the others: at the highest dose activity change, negative = inhibition, actives largely listed as inhibitors; note: potency is the fitted concentration of half-maximal effect; nearly all actives have a fitted effect of over 65% in size
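Rat TrxR1 (90 nM in the dispensed reagent) was pre-reduced with 400 uM NADPH for 5 min at room temperature, then incubated with compound for 15 min. After 400 uM selenite was added, NADPH fluorescence (Ex 340/Em 450 nm) was followed for 8 min.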
IDH1 R132H inh = qHTS for Inhibitors of mutant isocitrate dehydrogenase 1 (IDH1): qHTS | IDH1-R132H enzyme, NADPH consumption, diaphorase/resazurin fluorescence | Isocitrate dehydrogenase [NADP] cytoplasmic (Homo sapiens), O75874 | Potency, µM (doses to about 76.6 µM), inactives show top-dose activity change, negative = inhibition, actives largely listed as inhibitors | AID 602179, 2012 | 0.093% of 390,000 active; note: potency is the fitted concentration of half-maximal effect; nearly all actives have a fitted effect of over 65% in size
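IDH1-R132H (0.5 ug/mL dispensed) in pH 7.5 Tris buffer was preincubated 30 min with compound, then given a substrate mix of 0.016 mM NADPH and 2 mM alpha-KG for 80 min at room temperature; remaining NADPH was read by diaphorase/resazurin fluorescence.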
FBPA coupling cs = qHTS Assay for Inhibitors of Fructose-1,6-bisphosphate Aldolase from Giardia Lamblia: Coupling assay counterscreen | 0.67% of 290,000 active | coupling enzyme system counterscreen, AmpLite Red fluorescence | activity change, negative = inhibition, % at 58.2 µM, hits read low; in the data active = activity change below about -30%
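Final compound at 57.5 uM, incubated 10 min at RT with coupling enzyme reagent (glyceraldehyde-3-phosphate), then 20 min with substrate and AmpLite Red detection. Fluorescence read at 525/598 nm; tests interference with the coupling assay, not aldolase inhibition.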
The depositor's hits bear a star; i = inactive; ? = inconclusive; · = no result shown; ! = not confirmed by another sample; [ ] = another dose, or the depositor's remark. Unless noted, calls come from the whole dose curve; as a rule, active = well fitted curve in the direction sought with a large enough effect; inconclusive = small, poorly fitted or top-dose-only effect, or another doubt; inactive = no such curve, though single readings can be large; an effect the other way counts as inactive or inconclusive. % is set by controls: 0 for no effect and ±100 for the full control effect.

SMILES | Eya2 phos inh | TrxR1 substrate | rTrxR1 inhibitor | IDH1 R132H inh | FBPA coupling cs
Oc1ccc(CNc2cccc(C(F)(F)F)c2)c2cccnc12 | -3% | · | · | · | ·
Cn1cnc([N+](=O)[O-])c1Cl | 6% | 4%[57.1 µM] | ? | 3% | -3
O=S(=O)(c1ccc(N=C2NN=C(c3cc(F)ccc3F)CS2)cc1)N1CCOCC1 | 1% | -1%[57.1 µM] | 11%[57.1 µM] | 26µM* | 3
O=[N+]([O-])c1ccc(Nc2nc(NCCN3CCOCC3)nc(Nc3ccc(I)cc3)n2)cc1 | · | -4%[0.0914 µM] | -9% | · | ·
Cc1ccc(/C=C/C(=O)OC(C)C(=O)Nc2ccc(Cl)cn2)o1 (centres undefined) | -4% | 1% | 14µM* | 10% | -1
CNc1c(Cl)cc(/C=C2\C=Cc3ccccc32)cc1Cl | · | -11% | -15% | · | ·
O=C(NNc1ccccc1C(F)(F)F)c1sccc1Cl | · | 4% | 10% | · | ·
O=C1CCCC/C1=C\Nc1ccc(O)cc1 | -2% | -13% | ? | 16% | -68*
C=C(CN(C)C)C(=O)c1ccc2c(c1)OCO2 | · | -8% | 1.6µM* | 0% | ·
COC(=O)[C@@]12CCCN1[C@H](c1ccc(-c3ccc4c(c3)OCO4)c(OC)c1)[C@H]1C(=O)N(C)C(=O)[C@H]12 | -29% | 0% | 5% | -6% | ·
CC1(C)CC(=O)C(C(C#Cc2ccccc2)C2=C(O)CC(C)(C)CC2=O)=C(O)C1 | -6% | -1%[57.1 µM] | 10µM* | 2% | ·
Cc1nc2scc(-c3ccccc3)c2c(=O)n1N | -7%[15.4 µM] | -8% | -2% | 2% | 1
C[C@@H]1CC[C@@]2(OC1)OC1CC3C4CC=C5CC(O)CCC5(C)C4CCC3(C)C1[C@@H]2C (some centres undefined) | · | · | · | · | 5
CCc1cc[n+](C2=C([O-])c3ccccc3C(=O)/C2=N\S(=O)(=O)c2cccs2)cc1 | 1% | -12% | 7%[57.1 µM] | 19% | -55*
O=C(NC(=S)Nc1ccccc1N1CCCC1)c1ccco1 | -24% | -8% | -8% | 10% | -38*
N#Cc1nc(Nc2ccccc2)nc(NC2CCCC2)n1 | · | · | · | · | 1
CCN(CC(=O)c1c(N)n(C)c(=O)n(C)c1=O)c1cccc2ccccc12 | -4% | -7% | -10% | -1% | -43*
CCCn1cnc2c(SCc3ccccc3F)nc(N)nc21 | · | 1%[2.29 µM] | 13%[2.29 µM] | 3% | ·
CC(C)N1C(=O)CC(Nc2cccc3cccc(N)c23)C1=O (centres undefined) | -7% | -2%[57.1 µM] | -54% | 10% | -30
Nc1c(Br)cc(C=O)cc1Br | · | -3% | -2% | · | ·
O=S(=O)(CC(CN1CCCC1)N1CCCC1)c1ccc2ccccc2c1 (centres undefined) | -16% | 7% | 8.9µM* | 8% | -4
O=S(=O)(Cc1ccccc1)N1CCN(c2nc(-c3cccs3)nc3ccccc23)CC1 | · | 31% | 18% | · | ·
COC(=O)CCCC1=CC2=CC(=O)C(C)(OC(=O)c3cccs3)C(=O)C2=CN1CCN1CCOCC1 (centres undefined) | -4% | ? | -35% | -5%[38.3 µM] | -38*!
NC(=O)CN1CCCN(S(=O)(=O)c2ccc(Br)cc2)CC1 | -2% | 16% | 20µM* | 5% | 6
Cc1ccc(-c2nc3ccc([N+](=O)[O-])cc3[nH]2)cc1 | 3% | -2% | 17% | 20% | -31*
SMILES | Eya2 phos inh | TrxR1 substrate | rTrxR1 inhibitor | IDH1 R132H inh | FBPA coupling cs
CCOc1ccc(C2NC(=O)c3n[nH]c(C)c32)cc1 (centres undefined) | 5% | -6% | -12% | -4% | 0
C=C1C(=O)O[C@@H]2[C@H]3O[C@]3(C)CC/C=C(\C)CC[C@@H]12 | · | 1% | 56µM* | 12% | ·
Cc1ccc(C(C2C(=O)CC(C)(C)CC2=O)C2C(=O)CC(C)(C)CC2=O)s1 | 5% | -13% | 40µM* | 9% | 0
Cc1ccc(C2=NN(C(=O)CCl)C(c3ccco3)C2)o1 (centres undefined) | -10% | 3%[57.1 µM] | 22µM* | 8% | 1
CCCCC1=CC2=C(c3ccco3)C(=O)C(C)(OC(=O)c3ccc(OC)cc3)C(=O)C2=CN1CCCOC(C)C (centres undefined) | -15% | -8% | -36% | 4% | -10
NS(=O)(=O)c1ccc(NC(=S)Nc2cc(Cl)c(Cl)cc2Cl)cc1 | 1% | -3% | 35µM* | 7% | -2
O=C(CCS(=O)(=O)c1nc(-c2cccs2)cc(C(F)(F)F)n1)Nc1cc(Br)ccc1O | · | 35% | 14µM* | 0% | ·
C(=C\c1nc2ccccc2s1)/c1ccc2c(c1)OCO2 | · | 26% | -9% | · | ·
O=c1[nH]c(Nc2ccc(F)cc2)cc2ccccc12 | ? | 32% | 11µM* | -5% | -34*
C[C@H]1O[C@@H](n2cc(F)c(=O)[nH]c2=O)[C@H](O)[C@H]1O | -1% | 4%[57.1 µM] | 9%[57.1 µM] | · | ·
Cn1c(=O)[nH]c(=O)c2c1nc([N+](=O)[O-])n2Cc1ccccc1 | 3% | -4% | 6.3µM* | -3% | -45*
CC(C)C(Cl)=NOC(=O)Nc1ccc(S(N)(=O)=O)cc1 | · | 3%[11.4 µM] | 0.79µM* | 6% | ·
Cc1ccc(Cl)cc1NC(=O)C[n+]1ccc(Cc2ccc([N+](=O)[O-])cc2)cc1 | 4% | -1% | 0% | 2% | -44*
O=C(c1ccco1)N1CCN(/C=C2\Nc3ccccc3C(=O)N2c2ccc(F)cc2)CC1 | · | -1% | -3% | · | ·
CC(C)(C)n1ncc2c(=O)n(Cc3ccccc3-c3ccccc3)cnc21 | · | -2% | 11% | · | ·
CN(C)c1ccc(CN(C(=O)/C=C/c2ccco2)C2CCS(=O)(=O)C2)cc1 (centres undefined) | 3% | -8%[57.1 µM] | -13%[57.1 µM] | 24% | 1
C1=Nc2ccccc2/C1=C/c1c[nH]c2ccccc12 | · | 12%[0.0914 µM] | 17% | · | ·
O=[N+]([O-])c1ccc(COc2cccc(CNc3ccc(F)cc3)c2)cc1 | 0% | -11% | -12% | 3% | -9
COc1ccc(C2C(C#N)=C(N)Oc3cc(O)ccc32)cc1C (centres undefined) | 14% | -1% | 16µM* | 8% | -1
N#CCCn1cc(CNCc2cccnc2)c(-c2ccccc2)n1 | · | 47% | -33% | · | ·
COc1ccc2c(c1)c(C(=O)N/N=C/c1cccc(Br)c1)c(C)n2C | 1% | -24%[57.1 µM] | 3%[57.1 µM] | 33% | -45*
Cc1ccc(-c2nn3c(C)nnc3s2)cc1NC(=O)c1ccc(-c2ccc(Cl)cc2Cl)o1 | -7% | 112% | 13% | 1% | 0
O=C1S/C(=C/c2ccc(N3CCOCC3)o2)C(=O)N1Cc1c(F)cccc1Cl | 11% | -10% | 8.9µM* | 7% | -16
COc1ccc(OC)c(S(=O)(=O)Nc2ccc(O)c3ccccc23)c1 | 8% | -11% | -27% | 12% | -58*
CNc1nc(-c2ccc(OC)cc2)c(-c2ccc(OC)cc2)s1 | -5% | 0% | 13% | 0% | -6
CC[C@H](NC(=O)[C@H](CCC(=O)O)NC(=O)[C@H](CCC(=O)O)NC(=O)[C@H](CC(=O)O[S+](=O)([O-])c1cccc2c(NCCN)cccc12)NC(=O)[C@H](CCC(=O)O)NC(=O)[C@H](CC(=O)O)NC(C)=O)C(=O)ON[C@@H](C)C(=O)N[C@@H](CO)C(=O)N[C@@H](CCCCNC(=O)c1ccc(N=Nc2ccc(N(C)C)cc2)cc1)C(N)=O | · | · | · | · | -1

Source: PubChem (National Center for Advancing Translational Sciences (NCATS))
